This excerpt belongs to a sample that is enriched for hits.
Pf Dd2 inh: qHTS Primary assay for Inhibitors of Plasmodium falciparum Dd2 growth in vitro. P. falciparum Dd2 growth, SYBR Green, 72 h. Potency, µM (titrated, usually from 28.9 µM), for inactives: at the highest dose activity, negative = inhibition, usual class: inhibitors. 120,000 compounds, 4.3% hits; active = well fitted inhibition curve with a large enough effect;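 also: plate controls were DMSO vehicle for no effect and reference drug for full effect; nearly all actives have a fitted effect of over 65% in size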
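Readout: SYBR Green fluorescence, 485 nm excitation, 535 nm emission, after ~16 h lysis at 37C. Before that, Dd2-infected red cells (2.5% hematocrit) grew 72 h with compound, 29 uM top final concentration.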
Starred values were filed as active, the others as inactive; i = inactive; [ ] = another dose, or the depositor's remark. Potency is read from the fitted curve at half-maximal effect.

SMILES | Pf Dd2 inh
COc1ccccc1CNC(=O)CC1CCCN(c2cnn(CC3CC3)c(=O)c2)C1 (stereo not given) | -12.1%
COc1cccc(N2C(=O)NC(=NC3CCCCC3)C23CCN(Cc2ccc(F)cc2)C3)c1 (stereo not given) | -1.1%
O=C(Nc1ccc2c(c1)OCO2)c1cccn(Cc2cccc(F)c2)c1=O | 17.7%
CC(C)N1CCN(C2CCOC3(CCN(S(=O)(=O)c4cn(C)cn4)CC3)C2)CC1 (stereo not given) | 6.3%
COc1cc(C(=O)Nc2cc(C)c(O)c(-c3nc4cc(Cl)ccc4o3)c2)cc(OC)c1OC | 73.8%
CCOc1ccc(-c2cn3c(n2)sc2cc(C(=O)NCCC4=CCCCC4)ccc23)cc1 | 7.08µM*
CCc1ccc(NC(=O)CN2C(=O)NC3(CCS(=O)(=O)CC3)C2=O)cc1 | 15.9%
O=C1NC2(CCN(Cc3ccccc3)C2)Oc2ccccc21 (stereo not given) | i
O=C(c1ccc(N2CC3CC(C2)[C@H]2CCCC(=O)N2C3)nc1)N1CCN(c2ccccn2)CC1 (stereo not given in full) | i
CN(C)CCN(C)C[C@H]1CN2CC[C@H]1C[C@@H]2CNC(=O)Nc1ccsc1 | 15.7%[44.1 µM]
COc1ccc(-n2c(/C=C/c3c(C)[nH]c4ccccc34)nc3ccccc3c2=O)cc1 | -14.1%
CCC(=O)Oc1ccc(/C=C(\C#N)c2nc3ccccc3[nH]2)cc1OC | -11.9%
O=C(NCC1CC1)c1cccc(OC2CN(C3CCOCC3)C2)c1 | i
CC(C)N1CC2CCC(C1)N2Cc1ccc(-c2ccsc2)cc1 | 11.2µM*
O=C(NCCc1ccccc1)c1ccc(CSc2nc3ccncc3n2Cc2cccc(F)c2)cc1 | 4.47µM*
CN(CC1CCOC1)S(=O)(=O)Cc1ccccc1F (stereo not given) | i[5.79 µM]
CCOC(=O)c1c(NC(=O)CSc2cn(CCNC(=O)c3ccccc3F)c3ccccc23)sc2c1CCCC2 | -27.6%
COc1ccc(C2(C(=O)N3CCCC(CN4CCCC4)CC3)CC2)cc1 (stereo not given) | 3.16µM*
CCOC(=O)CCNC(=O)N1CCC(OC2CCN(Cc3ccccc3)CC2)CC1 | 37.5%
COc1ccc(NC(=O)CSc2cn(CC(=O)N3CCOCC3)c3ccccc23)cc1OC | 13.0%
COc1cccc(-c2ccccc2NC(=O)C2CCN(Cc3cc(OC)ccc3O)CC2)c1 | 2.24µM*
CCOC(=O)C1CCCN(C(=O)CC(c2cccc([N+](=O)[O-])c2)c2c[nH]c3c(CC)cccc23)C1 (stereo not given) | 12.6µM*
Cc1noc(-c2ccc(OC(F)(F)F)cc2)c1C(=O)NCc1ccccc1Cl | -4.9%
O=C(NCCOc1ccccc1)c1nc2c(o1)CCN(Cc1c(F)cccc1F)CC2 | i
CCOc1ccccc1NC(=O)Cn1c(-c2ccccc2)nc(C)cc1=O | 1.58µM*
SMILES | Pf Dd2 inh
COc1nc2c(cc1CNC(=O)C1CCOC1)C(=O)N(CCc1ccccn1)C2 (stereo not given) | 1.4%
CN(CC1CCOCC1)S(=O)(=O)c1ccc(Br)cc1 | 0.2%
COc1ccc2c(Sc3ccc(C)cc3)c(C(=O)NCCc3ccccc3)[nH]c2c1 | -2.4%
Cn1nc(-c2ccccc2F)c2cc(C(=O)N3CCN(c4ccc(F)cc4)CC3)sc21 | 21.0%
Cc1ccc2[nH]c(=O)c(CCC(=O)O)cc2c1 | 20.8%
CC(C)C[C@@H]1N[C@H](C(=O)N2CCOCC2)Cc2cn(Cc3nccn3C)c3cccc1c23 | 11.2µM*
CCC(=O)NNc1ncnc2c1cnn2-c1ccc(C)c(Cl)c1 | i
Cn1cc(CN2CCC(C3CCN(S(C)(=O)=O)CC3)C2)c2ccccc21 (stereo not given) | 3.55µM*
COCc1noc([C@@H]2CC(F)(F)CN2C(=O)c2cc(C)on2)n1 | -7.4%
Cc1ccc(NC(=O)Cn2c(=O)n(Cc3ccc(F)cc3)c(=O)c3cccnc32)cc1C | -6.5%
Cc1cc(C)cc(NC(=O)CSCn2nnc3c(=O)[nH]c(Cc4ccc(F)cc4)nc32)c1 | 31.7%
Cn1nc(C2CCN(C(=O)c3ccc(F)cc3)CC2)c2c1CCOC2 | 23.5%[5.79 µM]
CN(C)C(=O)c1cccnc1OC1CCN(S(=O)(=O)c2ccc3c(c2)OCCO3)C1 (stereo not given) | i
COC[C@H]1CCCN1Cc1nc(C2(O)CCN(Cc3ccc(F)cc3)CC2)cs1 | 7.94µM*
Cc1ccc(NC(=O)C2CCN(S(=O)(=O)c3cccc4nsnc34)CC2)cc1 | -15.2%
CCOC(=O)c1cc(NC(=O)c2ccc(C)cc2)c(=O)n2c1oc1ccccc12 | -17.9%
c1cnc2nc(-c3ccncc3)[nH]c2c1 | -19.4%[44.1 µM]
Cc1ccc(NC(=O)Cn2cccc2-c2nc(-c3ccccc3)no2)cc1 | 89.7%
COc1cccc(NC(=O)C2CCCN(S(C)(=O)=O)CCC(=O)NCC2)c1 (stereo not given) | -5.3%
O=C(c1ccncc1)N1CC2CCC(C1)N2Cc1cccc(-c2ccc(F)cc2F)c1 | -8.8%
CCOC(=O)C1(Cc2cccc(C(F)(F)F)c2)CCN(Cc2ccc(COC)o2)CC1 | 8.91µM*
CCn1ncc(C(=O)N[C@@H]2CN(Cc3ccccn3)C[C@H]2CN(C)C)c1C | 43.0%
Cc1nc(N2CCCC2)c2c(C(=O)N3CCN(c4cc(Cl)ccc4C)CC3)c(C)oc2n1 | 12.6µM*
Cn1ccnc1CN1C(=O)CO[C@H](c2ccc(NC(=O)CCc3ccccc3)cc2)[C@H]1CO | -21.3%
COc1ccc(CN2C[C@@H](F)[C@@H](OCc3nc4ccc(F)cc4[nH]3)C2)cn1 | -15.6%[44.1 µM]
SMILES | Pf Dd2 inh
c1cc(N2CCN(CCN3CCOCC3)CC2)ncn1 | 12.9%
Cc1noc(C)c1C(=O)N(C)C1CCc2nnc(C)n2CC1 (stereo not given) | 27.9%
O=C(CN1CC2CC(C1)[C@H]1CCCC(=O)N1C2)Nc1ccccc1 (stereo not given in full) | -1.0%
COc1ccc(-c2noc([C@@H]3C[C@H](NCc4ccc(S(C)(=O)=O)cc4)CN3C)n2)cc1 | -13.1%
CCCNC1(Cc2cc(CC(C)C)on2)COC1 | i
COc1ccccc1-n1c(/C=C/c2c(C)n(C)c3ccccc23)nc2ccccc2c1=O | 3.98µM*
Cc1c(-c2ccccc2F)[nH]c2ccc(CNS(=O)(=O)C3CC3)cc12 | -20.2%
CC(C)(C)C(=O)NC1CCCc2c1[nH]c1ccc(F)cc21 (stereo not given) | -7.2%
CCCCN(CCCC)CCNC(=O)c1cn(CC)c2ccc(S(=O)(=O)N3CCc4ccccc4C3)cc2c1=O | -25.1%
COc1ccc(CN2CCC3(C2)NC(=O)c2ccccc2CO3)cc1 (stereo not given) | -16.5%
CCC(O)C1CCN(Cc2cnc(S(=O)(=O)CC)n2CCc2ccccc2)CC1 (stereo not given) | i
COc1ccc(NCc2cc3cc4c(cc3n(CC(=O)Nc3cccc(F)c3)c2=O)OCO4)cc1 | -9.4%
Cn1cc(S(=O)(=O)N2CCCCC2)cc1C(=O)NCc1ccc(Cl)cc1 | 11.2µM*
CNC(=O)[C@@H]1CN(C(=O)c2ccc(F)c(Cl)c2)C[C@H]1COC | 10.4%
CCCNc1cc(N2CCC(CCC(=O)NCC3CC3)CC2)ncn1 | i
COc1ccc(C(=O)N2CC3(C2)C(=O)Nc2ccccc23)cc1 | -9.5%[44.1 µM]
COc1ccc(N2CC(c3noc(-c4cccc(C)c4)n3)CC2=O)cc1 (stereo not given) | i
Cc1ccc(CNC(=O)Cn2c3ncccc3c(=O)n2-c2ccccc2)cc1 | 39.0%
CCN1C(=O)c2ccccc2S(=O)c2ccc(C(=O)NCc3ccccc3OC)cc21 (stereo not given) | -20.1%
